Laboratory results from PubChem BioAssay (NCATS).
Inconclusive results are not listed. Calls of active or inactive are those of the source. Unless noted, the call rests on the fitted dose curve; in most records, active means well fitted curve in the direction sought with a large enough effect; inconclusive means small, poorly fitted or top-dose-only effect, or another doubt; inactive means no such curve, though single readings can be large; an effect the other way counts as inactive or inconclusive.

Columns and labels:
[1] = Primary qHTS for inhibitors of nuclear receptor binding SET domain protein 2 (NSD2) in an isogenic RCH-ACV NSD2 p.E1099K mutant (9B) (AID 1645876); further: potency means the concentration at half of the fitted maximal effect; nearly all actives have a fitted effect of over 70% in size
[2] = Primary qHTS for inhibitors of nuclear receptor binding SET domain protein 2 (NSD2) in an RCH-ACV wild type WT cells (2C) (AID 1645877); further: potency means the concentration at half of the fitted maximal effect; nearly all actives have a fitted effect of over 70% in size
[3] = molecular target: Glutathione peroxidase 1 (Homo sapiens) (UniProt P07203); test: Primary qHTS Assay for Inhibitors of Recombinant Selenoprotein Glutathione Peroxidase 1 (GPX1) (AID 1845191); further: nearly all actives have a fitted effect of over 65% in size
Outline: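 Recombinant GPX1 (10 nM final) was preincubated with compound for 30 min at room temperature, then reacted with 1 mM GSH, 0.5 mM CHP, 0.5 mM NADPH and 100 nM glutathione reductase; NADPH fluorescence (340/450 nm) was read at 0 and 15 min.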

[4] = molecular target: Phospholipid hydroperoxide glutathione peroxidase GPX4 (Homo sapiens) (UniProt P36969); test: Primary qHTS Assay for Inhibitors of Recombinant Selenoprotein Glutathione Peroxidase 4 (GPX4) (AID 1845192); conditions: outcome: dose series up to 50 µM unless noted; further: nearly all actives have a fitted effect of over 65% in size
Outline: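 GR-coupled readout: 100 nM GR, 1 mM GSH, 0.5 mM NADPH; NADPH fluorescence (ex 340/em 450 nm) read at t=0 and after 15 min RT. GPX4 200 nM, preincubated 30 min with compound; substrate 0.5 mM CHP.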

[5] = molecular target: Mitogen-activated protein kinase 10 (Mus musculus) (UniProt Q61831); test: JNK3 AlphaScreen Assay (AID 530; active means well fitted curve in either direction with a large enough effect, not every such curve was filed as active;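 further: kinase came from lysate of stimulated human HepG2 cells; signal reports phosphorylation of biotinylated GST-cJun 1-79 at Ser73 with 10 µM ATP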)
Outline: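 JNK3 came from HepG2 lysates pre-activated with IL-1beta and TNF-alpha and phosphorylated biotinylated GST-cJun (1-79) at 10 uM ATP, pH 7.6, room temperature. Compounds were titrated. AlphaScreen signal used anti-phospho-cJun (Ser73) antibody.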

[6] = molecular target: 3',5'-cyclic-AMP phosphodiesterase 4B (Homo sapiens) (UniProt Q07343); test: qHTS Assay for Inhibitors of PDE-IV (AID 607; active means well fitted activation curve with a large enough effect in the main read-out, with a control signal flat, not every such curve was filed as active; further: potency means the concentration at half of the fitted maximal effect)
Outline: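 ACTOne HEK293 cells carry a modified cAMP-gated CNG channel and express endogenous PDE4; plated 1000 cells/well, compounds up to 22.9 uM final. Membrane-potential dye fluorescence (ex 535/em 590) was read; parental cells received 10 uM forskolin + 100 uM RO 20-1724.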

[7] = qHTS Assay for Identification of Small Molecule Agonists for Thrombopoietin (TPO) Signaling Pathway (AID 917)
Outline: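 Reporter: GpIIb promoter–luciferase in murine Ba/F3 expressing human TPO receptor. Pre-starved of IL-3 overnight; compounds with 26 pM TPO, 24 hrs, 37 C/5% CO2; luminescence read.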

[8] = molecular target: Muscarinic acetylcholine receptor M1 (Rattus norvegicus) (UniProt P08482); test: qHTS Assay for Antagonists of Acetylcholine Muscarinic M1 Receptor: Measurement of IP-One Response (AID 944); further: nearly all actives have a fitted effect of over 75% in size; further: potency means the concentration at half of the fitted maximal effect
Outline: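 CHO cells expressing rat M1 receptor, recovered overnight, were pre-incubated 10 min with compound, then stimulated 30 min with carbachol at EC80 (200 nM) in LiCl-containing buffer, pH 7.4. IP1 accumulation was read by HTRF (620/665 nm).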

[9] = tested on: AS120; test: qHTS profiling for inhibitors of Plasmodium falciparum proliferation (AID 504749); further: nearly all actives have a fitted effect of over 60% in size; further: potency means the concentration at half of the fitted maximal effect; conditions: P. falciparum in erythrocytes, SYBR Green DNA, 72 h; series mostly up to 28.7 µM
Outline: (§1)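 P. falciparum-infected erythrocytes (0.3% parasitemia, 2.5% hematocrit final) were exposed to compounds for 72 h at 37 C in 5% CO2, then lysed with SYBR Green buffer overnight at room temperature; parasite DNA fluorescence was normalized to artemisinin and DMSO controls.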

[10] = tested on: ATS95; test: as above; conditions: P. falciparum in erythrocytes, SYBR Green DNA, 72 h; series mostly up to 28.7 µM
Outline: as §1

[11] = tested on: C2A; test: as above; conditions: P. falciparum in erythrocytes, SYBR Green DNA, 72 h; series mostly up to 28.7 µM
Outline: as §1

[12] = tested on: CP217; test: as above; conditions: P. falciparum in erythrocytes, SYBR Green DNA, 72 h; series mostly up to 28.7 µM
Outline: as §1

[13] = tested on: CP237; test: as above; conditions: P. falciparum in erythrocytes, SYBR Green DNA, 72 h; series mostly up to 28.7 µM
Outline: as §1

[14] = tested on: CP252; test: as above; conditions: P. falciparum in erythrocytes, SYBR Green DNA, 72 h; series mostly up to 28.7 µM
Outline: as §1

[15] = tested on: CP286; test: as above; conditions: P. falciparum in erythrocytes, SYBR Green DNA, 72 h; series mostly up to 28.7 µM
Outline: as §1

[16] = tested on: DFO2036; test: as above; conditions: P. falciparum in erythrocytes, SYBR Green DNA, 72 h; series mostly up to 28.7 µM
Outline: as §1

[17] = tested on: ECU; test: as above; conditions: P. falciparum in erythrocytes, SYBR Green DNA, 72 h; series mostly up to 28.7 µM
Outline: as §1

[18] = tested on: SC27B; test: as above; conditions: P. falciparum in erythrocytes, SYBR Green DNA, 72 h; series mostly up to 28.7 µM
Outline: as §1

[19] = tested on: TAB165; test: as above; conditions: P. falciparum in erythrocytes, SYBR Green DNA, 72 h; series mostly up to 28.7 µM
Outline: as §1

[20] = molecular target: Muscarinic acetylcholine receptor M1 (Rattus norvegicus) (UniProt P08482); test: qHTS Assay for Antagonists of Acetylcholine Muscarinic M1 Receptor: Kinetic Measurement of Intracellular Calcium Response (AID 943); further: nearly all actives have a fitted effect of over 75% in size; further: potency means the concentration at half of the fitted maximal effect
Outline: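 CHO cells stably expressing rat M1 were loaded with no-wash Fluo-4 dye for 1 h at 37C, pre-incubated 10 min with compound, then challenged with EC80 carbachol (100 nM final); kinetic calcium read 4 min, peak/basal ratio.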

Measured: Potency

Chain of Glutathione peroxidase 1 (Homo sapiens) (P07203 whole entry, looked up): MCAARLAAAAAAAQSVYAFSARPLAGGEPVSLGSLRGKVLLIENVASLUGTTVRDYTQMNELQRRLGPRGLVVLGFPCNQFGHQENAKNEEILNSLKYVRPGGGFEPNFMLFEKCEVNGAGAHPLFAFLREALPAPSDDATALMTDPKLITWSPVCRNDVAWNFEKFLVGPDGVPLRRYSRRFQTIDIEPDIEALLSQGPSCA
Chain of Muscarinic acetylcholine receptor M1 (Rattus norvegicus) (P08482 whole entry, looked up): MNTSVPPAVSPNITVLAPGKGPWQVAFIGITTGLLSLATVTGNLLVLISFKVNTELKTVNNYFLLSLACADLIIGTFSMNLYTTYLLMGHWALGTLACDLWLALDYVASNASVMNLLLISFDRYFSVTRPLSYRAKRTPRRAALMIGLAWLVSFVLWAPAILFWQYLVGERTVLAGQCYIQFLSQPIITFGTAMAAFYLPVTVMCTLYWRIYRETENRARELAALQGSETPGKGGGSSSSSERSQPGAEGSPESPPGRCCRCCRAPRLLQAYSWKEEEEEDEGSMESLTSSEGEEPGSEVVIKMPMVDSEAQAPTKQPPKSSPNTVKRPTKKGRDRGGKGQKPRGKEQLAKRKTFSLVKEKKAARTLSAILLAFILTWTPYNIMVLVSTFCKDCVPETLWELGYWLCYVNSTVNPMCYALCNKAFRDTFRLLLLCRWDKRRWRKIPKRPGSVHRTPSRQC
Chain of Phospholipid hydroperoxide glutathione peroxidase GPX4 (Homo sapiens) (P36969 whole entry, looked up): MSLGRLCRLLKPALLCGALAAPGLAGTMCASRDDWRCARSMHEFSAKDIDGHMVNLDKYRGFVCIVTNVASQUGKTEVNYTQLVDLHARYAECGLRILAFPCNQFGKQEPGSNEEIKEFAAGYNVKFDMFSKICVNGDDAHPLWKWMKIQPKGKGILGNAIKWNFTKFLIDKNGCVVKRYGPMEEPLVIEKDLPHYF
Chain of 3',5'-cyclic-AMP phosphodiesterase 4B (Homo sapiens) (Q07343 whole entry, looked up): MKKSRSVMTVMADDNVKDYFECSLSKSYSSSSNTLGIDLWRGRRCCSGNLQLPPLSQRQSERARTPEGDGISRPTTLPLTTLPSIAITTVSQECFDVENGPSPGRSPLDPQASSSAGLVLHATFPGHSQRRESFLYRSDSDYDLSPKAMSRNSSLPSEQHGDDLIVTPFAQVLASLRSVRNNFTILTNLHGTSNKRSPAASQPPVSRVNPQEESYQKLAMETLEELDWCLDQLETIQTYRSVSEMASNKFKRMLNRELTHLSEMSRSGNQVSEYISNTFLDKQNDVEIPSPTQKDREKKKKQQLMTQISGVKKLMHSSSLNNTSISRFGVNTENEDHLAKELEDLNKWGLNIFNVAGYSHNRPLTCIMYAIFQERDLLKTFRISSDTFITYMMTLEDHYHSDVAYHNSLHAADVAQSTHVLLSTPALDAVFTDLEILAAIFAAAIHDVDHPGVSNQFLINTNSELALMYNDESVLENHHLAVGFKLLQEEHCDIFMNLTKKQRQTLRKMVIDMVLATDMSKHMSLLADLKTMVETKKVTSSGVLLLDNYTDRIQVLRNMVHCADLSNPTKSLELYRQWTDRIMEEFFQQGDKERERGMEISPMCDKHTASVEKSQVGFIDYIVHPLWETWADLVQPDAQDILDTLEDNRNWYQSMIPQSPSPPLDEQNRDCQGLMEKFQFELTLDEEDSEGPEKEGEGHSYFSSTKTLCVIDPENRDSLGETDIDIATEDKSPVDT

C[C@@H](Oc1cc(C(=O)Nc2ccc(C(=O)N3CCN(C)CC3)cc2)nnc1N)c1c(Cl)ccc(F)c1Cl
active: [1] 2.63 µM | [2] 1.48 µM
inactive: [3] | [4]

CCN(CC)CCNC(=O)c1c(C)[nH]c(/C=C2/C(=O)Nc3ccc(-c4csc(-c5ccccc5)n4)cc32)c1C
active: [1] 7.42 µM | [2] 5.9 µM
inactive: [4]

COc1cc(C(N)=O)ccc1NC(=O)[C@@H]1N[C@@H](CC(C)(C)C)[C@@]2(C(=O)Nc3cc(Cl)ccc32)[C@H]1c1cccc(Cl)c1F
active: [1] 0.235 µM | [2] 0.0934 µM
inactive: [3]

COc1nnc2ccc(N3CCC(c4ccc(OCCN5CCN(C)C(=O)[C@H]5C)cc4)CC3)nn12
active: [1] 0.0661 µM | [2] 0.0525 µM

NC(=NCCC[C@H](N)C(=O)O)NO
inactive: [5] | [6] | [7] | [8]

CN1C(=O)CCC1c1cccnc1 (centres undefined)
inactive: [9] | [10] | [11] | [12] | [13] | [14] | [15] | [16] | [17] | [18] | [19]

O=C1NC(=O)[C@@H](c2c[nH]c3ccccc23)[C@H]1c1cn2c3c(cccc13)CCC2
inactive: [3]
active: [1] 1.18 µM | [2] 0.934 µM

N[C@H](Cc1ccc(O)c(O)c1)C(=O)O
inactive: [9] | [10] | [11] | [12] | [13] | [14] | [15] | [16] | [17] | [18] | [19]

NCCC(=O)NCCc1cnc[nH]1
inactive: [5] | [6] | [7] | [20] | [8]

Cc1c(C(=O)Nc2ccc(Oc3ccnc4[nH]cc(-c5ccccc5)c34)c(F)c2)c(=O)n(-c2ccc(F)cc2)n1C
inactive: [3] | [4]
active: [2] 1.86 µM

N=C1Sc2ccccc2C2=NCCCN12
inactive: [5] | [6] | [8]

CCCc1cc(C(=O)N[C@H](Cc2ccc(-c3cccc(OC(F)(F)F)c3)nc2)C(=O)N[C@@H]2CCNC2)sc1C
inactive: [3]
active: [1] 6.61 µM | [2] 5.9 µM

Cc1ccccc1N1CCN(S(=O)(=O)C[C@]23CCC(CC2NC(=O)[C@@H](N)CCS(C)(=O)=O)C3(C)C)CC1 (some centres undefined)
inactive: [3]

NCCNC(=O)c1ccc(Cl)cc1
inactive: [5] | [6] | [7] | [8]

CN=C(N)NCCCC(N)C(=O)O (centres undefined)
inactive: [9] | [10] | [11] | [12] | [13] | [14] | [15] | [16] | [17] | [18] | [19]

O=C(Cc1ccc(Cl)c(Cl)c1)OCCN1CCCC1
active: [20] 14.1 µM
inactive: [5] | [6] | [7]

Nc1nc2c(c(=O)[nH]1)N1CN(c3ccc(C(=O)N[C@@H](CCC(=O)O)C(=O)O)cc3)CC1CN2 (some centres undefined)
active: [1] 0.833 µM | [2] 0.742 µM
inactive: [3] | [4]

C=CCN(/C=C1\C(=O)O[C@@H](COC)[C@]2(C)C1=C(O)C(=O)C1=C2[C@@H](OC(C)=O)C[C@]2(C)C(=O)CC[C@H]12)CC=C
active: [1] 10.5 µM | [2] 8.33 µM
inactive: [3] | [4]

OC[C@H]1O[C@@H](n2cnc3c(NCCc4ccccc4)ncnc32)[C@H](O)[C@H]1O
inactive: [20] | [8]

Cn1cc(-c2ccc(-c3cncc(Cl)c3N3CCC4(CCNC4=O)CC3)cc2)cn1
active: [1] 8.33 µM
inactive: [3] | [4]

COC1CC(C(=O)c2ccc3c(N)ncc(-c4ccc(-c5cnn(C)c5)cc4)c3n2)C1 (centres undefined)
inactive: [3] | [4]
active: [1] 1.48 µM

NC(=O)c1cccc2c(NC(CN3CCC3)c3ccc(Cl)c(C(F)(F)F)c3)ncnc12 (centres undefined)
active: [1] 1.05 µM | [2] 1.32 µM
inactive: [3]

N=C(N)SCCc1cccc(CCSC(=N)N)c1
inactive: [5] | [6] | [7]
active: [20] 4.47 µM

CN1C[C@H](C(=O)N[C@]2(C)O[C@@]3(O)C4CCCN4C(=O)[C@H](Cc4ccccc4)N3C2=O)C[C@@H]2c3cccc4[nH]cc(c34)C[C@H]21 (some centres undefined)
active: [9] 1.41 µM | [10] 7.08 µM | [11] 8.91 µM | [12] 6.31 µM | [13] 1 µM | [14] 6.31 µM | [15] 3.98 µM | [16] 7.94 µM | [17] 1.12 µM | [18] 2.24 µM | [19] 1.41 µM

CC(C)(C)[C@]1(O)CCN2CC3c4ccccc4CCc4cccc(c43)[C@@H]2C1 (some centres undefined)
active: [10] 10 µM | [11] 11.2 µM | [12] 8.91 µM | [13] 11.2 µM | [14] 10 µM | [15] 8.91 µM | [17] 14.1 µM | [18] 7.94 µM | [19] 11.2 µM

CC(C)C[C@H]1C(=O)N2CCCC2[C@]2(O)O[C@](NC(=O)[C@@H]3C=C4c5cccc6[nH]c(Br)c(c56)C[C@H]4N(C)C3)(C(C)C)C(=O)N12 (some centres undefined)
active: [9] 3.55 µM | [10] 5.01 µM | [11] 11.2 µM | [12] 7.08 µM | [13] 2 µM | [14] 7.08 µM | [15] 3.55 µM | [16] 11.2 µM | [17] 3.55 µM | [18] 6.31 µM | [19] 2.82 µM

CCn1c(=O)c2[nH]c(-c3ccccc3)nc2n(CC)c1=O
active: [6] 2 µM
inactive: [8]

COC(=O)c1c(-c2cc(OC)c(OC)c(OC)c2)c2ccc(OCc3ccccn3)cc2c(=O)n1-c1ccc(N)cc1
inactive: [5] | [7] | [20] | [8]

COc1cc2c(cc1OC)C(c1ccccc1)CN(C)CC2 (centres undefined)
inactive: [9] | [10] | [11] | [12] | [14] | [15] | [16] | [17] | [18] | [19]
active: [13] 6.31 µM

CCSC(N)=Nc1ccc(C(F)(F)F)cc1
inactive: [5] | [6] | [7]

CCCC(=O)NCCc1c2n(c3ccc(OC)cc13)Cc1ccccc1-2
inactive: [5] | [6] | [7] | [20] | [8]

NCCCCNS(=O)(=O)c1cccc2c(Cl)cccc12
active: [20] 14.1 µM | [8] 17.8 µM
inactive: [6]

COc1ccc(CCNC[C@@H](O)c2ccc(O)cc2)cc1OC
inactive: [9] | [10] | [11] | [12] | [13] | [14] | [15] | [16] | [17] | [18] | [19]

CC(=O)NCCc1ccc(O)c(O)c1
inactive: [6] | [7] | [20]

CC(C)CN(C)c1nc(N)c(C(=O)N=C(N)N)nc1Cl
inactive: [5] | [6] | [8]
